# Screens as filed in PubChem BioAssay.
# SENP7 block: SENP7 protease inhibition. recombinant SENP7, Z-RLRGG-aminoluciferin luminescence, 40 min. inhibition, % at 5 µM. 330,000 compounds, 1.5% hits;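 active means inhibition above about 50% at the single test dose, limit read from the data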;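 further: plate controls were DMSO with enzyme for no effect and no enzyme buffer wells for full effect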
# Target sequence (Q9BQF6 706-1050 limits assumed): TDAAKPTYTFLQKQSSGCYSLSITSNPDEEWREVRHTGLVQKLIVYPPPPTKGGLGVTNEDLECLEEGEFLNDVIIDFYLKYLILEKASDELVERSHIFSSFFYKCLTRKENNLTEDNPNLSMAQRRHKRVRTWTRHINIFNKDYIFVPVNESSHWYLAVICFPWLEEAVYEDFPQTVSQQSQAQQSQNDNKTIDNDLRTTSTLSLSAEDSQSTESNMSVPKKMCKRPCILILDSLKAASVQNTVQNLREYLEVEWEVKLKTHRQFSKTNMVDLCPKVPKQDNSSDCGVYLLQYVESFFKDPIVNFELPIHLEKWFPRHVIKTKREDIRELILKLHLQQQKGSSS
# PPC-1+TRAIL kill: kills PPC-1 cancer cells in the presence of TRAIL; PPC-1 cells + TRAIL, ATPLite viability luminescence; cell killing (% activity), % at 4 µM or 5 µM; 220,000 compounds, 0.41% hits;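 active means cell killing above 50% in the first pass at 4 µM, then a duplicate retest at 5 µM averaging 50% or more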;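 further: plate controls were cells with TRAIL plus DMSO for no effect and medium-only wells lacking cells for full effect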
# SENP8 block-1: SENP8 (human) protease inhibition | AID 602440 | recombinant SENP8, Nedd8 substrate fluorescence | Q96LD8 | 360,000 compounds, 0.64% hits | inhibition, % at 20 µM; in the data active means inhibition mostly above about 40%, no sharp cut-off; inactive means mostly below about 27%
# Target sequence (Q96LD8 whole entry, looked up): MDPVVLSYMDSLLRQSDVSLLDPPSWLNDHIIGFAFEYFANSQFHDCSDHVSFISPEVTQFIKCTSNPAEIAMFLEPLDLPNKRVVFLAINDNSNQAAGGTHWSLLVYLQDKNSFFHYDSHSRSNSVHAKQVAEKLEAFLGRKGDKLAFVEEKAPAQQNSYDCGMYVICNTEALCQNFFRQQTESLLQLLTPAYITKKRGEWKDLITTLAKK
# SENP6 inh: inhibitors of human SENP6 protease. Recombinant SENP6 catalytic domain, aminoluciferin luminescence. inhibition, % at 10 µM. 330,000 compounds, 1.8% hits;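 active means inhibition above about 50% at the single tested dose, limit read from the data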;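 further: plate controls were DMSO wells with enzyme for no effect and DMSO wells lacking enzyme for full effect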
# SENP8 block-2: blocks the human protease SENP8. 330,000 compounds, 1.2% hits. Q96LD8. inhibition, % at 10 µM. purified SENP8, Z-RLRGG-aminoluciferin cleavage, luminescence. AID 2540; in the data active means inhibition above about 50%
# C8 TRAIL sens: caspase-8 TRAIL sensitization | AID 624354 | 360,000 compounds, 1% hits | inhibition (viability loss, TRAIL sensitization), % at 10 µM | NB7+C8 cells + TRAIL, ATPlite viability luminescence;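 active means compounds causing at least 50% loss of cell viability in the single-dose screen, relative to plate controls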
# * = called active by the depositor; · = not tested or not shown. Rows were chosen to be rich in hits. Some 3% of all compounds tested hit in one or more screens of this group.
SMILES,SENP7 block,PPC-1+TRAIL kill,SENP8 block-1,SENP6 inh,SENP8 block-2,C8 TRAIL sens
C/C(CC(c1ccccc1)c1c(O)c2ccccc2oc1=O)=N\Nc1ccc([N+](=O)[O-])cc1[N+](=O)[O-] (stereo not drawn),-6,2,-3,95*,-4,13
C1=NCCCN2CCCCC12 (stereo not drawn),·,·,13,·,·,-1
CC[n+]1c(/C=C/C=C/c2ccc(N(C)C)cc2)sc2ccccc21,4,48,35,-1,10,63*
COC1C(C)OC(OC2CC(C)(O)Cc3cc4c(c(O)c32)C(=O)c2c(O)cc3c(c2C4=O)OC2OC3(C)C(O)C(N(C)C)C2O)C(OC)C1(C)OC (stereo not drawn),·,·,41*,·,·,37
COC(=O)C1=C(c2ccc(-c3ccccc3)c(F)c2)C[C@@H]2CC[C@H]1N2C(=O)NC1CCCCC1,6,·,14,-2,-6,10
C/C(=N\Nc1ccccc1)c1c(O)n(C)c(=O)n(C)c1=O,11,7,8,0,-4,-2
C=CCC1(CCCCC)C(=O)NC(=S)NC1=O,·,·,5,·,·,-2
CC(=O)O[C@H]1[C@H]2O[C@]23[C@@H]2CC[C@]4(O)C[C@@H](O)CC[C@]4(C)C2CC[C@]3(C)[C@H]1c1ccc(=O)oc1 (stereo partly drawn),-2,·,5,-16,4,64*
CCOC(=O)[C@]12Cc3ccc(C)cc3[C@H]1N(C1CCCCC1)C(=O)c1cc(OC)ccc12,·,·,-116,·,·,95*
CCOC(=O)[C@]12Cc3cc(Cl)ccc3[C@H]1N(C1CCCCC1)C(=O)c1cc(OC)ccc12,·,·,-1,·,·,96*
CCOc1ccc2nc(N=Nc3c(O)[nH]c(=O)[nH]c3=O)sc2c1,-2,-20,45*,0,3,1
COc1ccc(CC2C(=O)NC(C)C(=O)N(C)C3C(=O)N(C)C(Cc4ccc(O)c(c4)Oc4ccc(cc4)C3O)C(=O)NC(C)C(=O)NC(C)C(=O)N2C)cc1 (stereo not drawn),·,·,10,·,·,66*
COC(=O)C1C=C2c3cccc4[nH]cc(c34)CC2N(C)C1 (stereo not drawn),18,10,·,54*,38,·
CC1=CC2OC3CC4OC(=O)C=CC=CC(=O)OCCC(C)C(O)C(=O)OCC2(CC1O)C4(C)C31CO1 (stereo not drawn),·,·,-1,·,·,72*
CC(C)C[C@H]1C(=O)N2CCC[C@H]2[C@]2(O)O[C@](NC(=O)[C@@H]3C=C4c5cccc6[nH]cc(c56)C[C@H]4N(C)C3)(C(C)C)C(=O)N12,21,·,-396,51*,36,3
CCOC(=O)[C@]12Cc3cc(C)ccc3[C@H]1N(C(C)C)C(=O)c1ccccc12,·,·,-1,·,·,83*
CC12CC[C@H]3[C@@H](CCC4(O)C[C@H](O)CCC34/C=N/NC(=O)c3ccc(O)cc3)C1(O)CCC2C1=CC(=O)OC1 (stereo partly drawn),-3,6,15,4,-2,-7
COc1ccc2nc(-c3ccc(CN4CCC(n5c(=O)[nH]c6ccccc65)CC4)cc3)c(-c3ccccc3)nc2c1,·,·,-386,·,·,51*
COc1cc2c(cc1OC)C13CCN4CC5=CCOC6CC(=O)N2C1C6C5CC43 (stereo not drawn) (tested in a mixture with another compound),9,4,32,-5,-11,-5
Cc1[nH]nc2ccc(-c3cncc(OC[C@@H](N)Cc4c[nH]c5ccccc45)c3)cc12,·,·,0,·,·,90*
COC(COC(N)=O)C1=C(N2CC2)C(=O)C(C)=C(N2CC2)C1=O (stereo not drawn),·,·,38,·,·,74*
CC(=O)NC1=C(N2CC2C)C(=O)C(NC(C)=O)=C(N2CC2C)C1=O (stereo not drawn),·,·,65*,·,·,-3
Nc1cc(C(=O)Nc2ccccc2F)ccc1N1CC2CC(C1)c1cccc(=O)n1C2 (stereo not drawn),·,·,-414,·,·,1
CN1C(=O)C(=Cc2ccc(N3CCCCC3)o2)C(=O)N(C)C1=S,11,25,43*,-15,1,8
CC(=O)C1CCC2C3CCC4CC(O)CCC4(C)C3CCC12C (stereo not drawn),6,·,6,15,-3,-8
SMILES,SENP7 block,PPC-1+TRAIL kill,SENP8 block-1,SENP6 inh,SENP8 block-2,C8 TRAIL sens
COc1ccc(C2=NCC(=S)Nc3ccc(Cl)cc32)cc1Cl,3,6,1,0,1,13
CCOC(=O)[C@]12Cc3ccccc3[C@H]1N(C(C)C)C(=O)c1ccccc12,·,·,4,·,·,29
CC(=O)C1CCC2(O)C3CCC4=CC(=O)CCC4(C)C3CCC12C (stereo not drawn),·,·,-2,·,·,-12
CC[n+]1c(-c2ccccc2)c2cc(N)ccc2c2ccc(N)cc21,·,·,97*,·,·,22
C[C@@H]1O[C@@H](O[C@@H]2C=C3CCC4C(CC[C@]5(C)[C@@H](c6ccc(=O)oc6)CC[C@]45O)[C@@]3(C)CC2)[C@H](O)[C@H](O)[C@H]1O (stereo partly drawn),-4,·,4,-2,8,75*
COC(=O)CNC(=O)c1cn(CCC#N)nc1-c1ccc(F)cc1,-5,1,16,-17,-6,-5
O=C1NC(=O)C(=Cc2ccc(N3CCN(C(=O)c4ccccc4)CC3)c([N+](=O)[O-])c2)C(=O)N1,-1,7,41*,8,-4,8
CC1=CC2OC3CC4OC(=O)C=CC=CC(=O)OCCC(C)C(O)C(=O)OCC2(CC1)C4(C)C31CO1 (stereo not drawn),·,·,4,·,·,56*
CNC(=O)Oc1cccc2ccccc12,-8,24,-18,-5,4,8
N/C(=N\[N+](=O)[O-])N1CCN(C(=O)c2ccccn2)CC1,-6,·,10,-22,-8,-1
Cc1ccsc1C(=O)C1CCCN(Cc2c(C)nn(C(C)C)c2C)C1 (stereo not drawn),1,17,13,-14,15,-7
CCOC(=O)C(O)(c1ccc(NC(=O)c2ccc(Cl)c(Cl)c2)cc1)C(F)(F)F (stereo not drawn),1,-12,17,-7,-9,-9
O=C(NC1CCCCC1)N1Cc2cc(-c3ccccc3)ccc2-n2nncc2C1,·,·,-2,·,·,-6
CCn1nc(/C=C/c2ccccc2)nc2c(=O)n(C)c(=O)nc1-2,96*,14,73*,89*,96*,37
CC12CCC(O)CC1CCC1C2CCC2(C)C(C3=CC(=O)OC3)C(O)CC12O (stereo not drawn),·,·,-1,·,·,58*
C[C@@H]1CN([C@@H](C)CO)C(=O)CCCn2nncc2CO[C@H]1CN(C)C(=O)Oc1cccc2ccccc12,·,·,1,·,·,-6
C=CCN(CC=C)C(=O)CCN1CC1C (stereo not drawn),·,·,14,·,·,7
